Most compounds without a hit are left out; they make up all but 14% or so of the library.
4MU fluor: qHTS Assay for Spectroscopic Profiling in 4-MU Spectral Region; AID 589, 2007; hit rate 11% among 59,000; max dye-equivalent concentration, M; compound autofluorescence, 340/450 nm, 4-MU equivalents; stronger effect = higher value; in the data active means max dye-equivalent concentration above about 10 nM; inconclusive means mostly about 1.1 nM to 9.6 nM
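Compounds in 100 mM Tris, pH 8.0, sat 15 min at room temperature before fluorescence was read at 340 nm excitation/450 nm emission; a per-plate six-point 4-MU standard curve converted signals to dye-equivalent concentration at each compound concentration.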
AID923: qHTS Assay for Allosteric/Competitive Inhibitors of Caspase-1: Spectroscopic Profiling in AFC Spectral Region; hit rate 1.1% among 75,000; AID 923, 2007; Potency, µM (titrated, usually from 57.5 µM), for the others: at the top dose fluorescence increase, hits mostly activators; compound fluorescence, AFC spectral region (405/520 nm); further: potency means the concentration at half of the fitted maximal effect; 0% is about no effect
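Compound autofluorescence profiled at 405 nm ex/520 nm em during kinetic caspase 1 run (50 nM enzyme, 5 uM Ac-WEHD-AFC, HEPES pH 7.5, 10 mM DTT). Titration up to 57 uM; baseline from regression intercept, normalized to AFC standard curve.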
HADH2 inh: qHTS Assay for Inhibitors of HADH2 (Hydroxyacyl-Coenzyme A Dehydrogenase, Type II); 3-hydroxyacyl-CoA dehydrogenase type-2 (Homo sapiens), Q99714; recombinant HADH2, NADH fluorescence, beta-hydroxybutyryl-CoA; Potency, µM (titrated, usually from 57.1 µM), without a hit: top-dose activity change, negative = inhibition, actives largely listed as inhibitors; hit rate 3.4% among 73,000; further: potency means the concentration at half of the fitted maximal effect; on the % scale 0 is the no-effect control and ±100 the full control effect; nearly all actives have a fitted effect of over 60% in size
Target sequence (Q99714 whole entry, looked up, one chain of several): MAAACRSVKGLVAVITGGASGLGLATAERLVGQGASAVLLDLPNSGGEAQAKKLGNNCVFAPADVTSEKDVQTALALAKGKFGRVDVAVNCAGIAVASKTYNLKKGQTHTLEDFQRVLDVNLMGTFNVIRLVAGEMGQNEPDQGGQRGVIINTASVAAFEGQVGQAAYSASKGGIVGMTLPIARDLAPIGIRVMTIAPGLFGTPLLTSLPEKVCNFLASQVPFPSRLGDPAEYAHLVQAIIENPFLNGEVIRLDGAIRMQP
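Read-out: 360 nm excitation, 450 nm emission, kinetic over 4 min. Conditions: His-tagged human HADH2 20 nM, pH 9.0 Tris with Tween-20, 1 mM NAD+, 90 uM beta-hydroxybutyryl-CoA.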
A350 autofl: qHTS Assay for Spectroscopic Profiling in A350 Spectral Region | hit rate 11% among 59,000 | max dye-equivalent concentration, M | AID 590, 2007 | Compound autofluorescence, 340/450 nm, Alexa 350 dye-equivalents; stronger effect = higher value; in the data active means max dye-equivalent concentration above about 10 nM; inconclusive means mostly about 1.1 nM to 9.6 nM
HSD17B inhib: qHTS Assay for Inhibitors of HSD17B4, hydroxysteroid (17-beta) dehydrogenase 4; 3-hydroxyacyl-CoA dehydrogenase type-2 (Homo sapiens), Q99714; recombinant HSD17B10, NADH fluorescence kinetic; Potency, µM (highest dose often 57.1 µM), without a hit: at the highest dose activity change, negative = inhibition, most hits filed as inhibitors; hit rate 7.6% among 75,000; AID 893, 2007;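 further: the protocol describes HADH2 (HSD17B10) and not the HSD17B4 of the title; potency means the concentration at half of the fitted maximal effect; on the % scale 0 is the no-effect control and ±100 the full control effect; nearly all actives have a fitted effect of over 70% in size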
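Enzyme plus compound, 15 min room temperature; substrate mix added (NAD+ 1 mM, beta-hydroxybutyryl-CoA 90 uM final); plates read kinetically for NADH fluorescence. HADH2 was His-tagged, E. coli-derived, 20 nM.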
CRE Fsk mod: Cell signaling CRE-BLA (Fsk stim). CHO CRE-bla reporter (cAMP response element driving beta-lactamase), forskolin EC10, beta-lactamase ratio. Potency, µM (doses to about 38.2 µM), for the others: at the highest dose activity change, negative = inhibition, actives largely listed as activators. hit rate 2.5% among 71,000; active means well fitted activation curve with a large enough effect in the signal ratio, with a control signal flat, not every such curve was filed as active; inconclusive means small, poorly fitted or top-dose-only effect, or effect the other way, or a change in a side signal; the % refers to the signal ratio; further: potency means the concentration at half of the fitted maximal effect; % of control where 0% means no effect
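CRE-bla CHO reporter cells treated with compound titration plus EC10 NKH 477 (water-soluble forskolin), incubated 3 h at 37 °C; CCF4 loading 2 h at room temperature, 460/530 nm emission ratio read, AC50 values derived for positive or negative modulators.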
* marks the source's active call; other numbers are inactive results; [ ] = another dose, or the depositor's remark. Unless noted, the call rests on the fitted dose curve; in most records, active means well fitted curve in the direction sought with a large enough effect; inconclusive means small, poorly fitted or top-dose-only effect, or another doubt; inactive means no such curve, though single readings can be large; an effect the other way counts as inactive or inconclusive.

For CNC[C@H](O)c1ccc(O)c(O)c1 the results were 4MU fluor inactive, AID923 10.5%, HADH2 inh 1.26µM*, A350 autofl inactive, HSD17B inhib 15.1% and CRE Fsk mod 2.4%.
`CN1CCN(c2ncc3ncc(=O)n(Cc4ccc(F)cc4)c3n2)CC1` gave 4MU fluor inconclusive, AID923 11.9%, HADH2 inh -8.6%, A350 autofl inconclusive, HSD17B inhib 25.1µM* and CRE Fsk mod 15.1%.
O=C(c1ccc(CS(=O)(=O)c2ccccc2)o1)N1CCN(c2ncccn2)CC1 was read as AID923 2.7%, HADH2 inh 1.7%, HSD17B inhib -4.6% and CRE Fsk mod inconclusive.
O=C(NCCCc1ccccc1)c1ccccc1O was read as AID923 0.7%, HADH2 inh inconclusive, HSD17B inhib 25.1µM* and CRE Fsk mod inconclusive.
CCC(C)NC(=O)c1ccccc1NS(=O)(=O)c1ccc(OC)c(OC)c1 (configuration not stated) was read as 4MU fluor inconclusive, AID923 -2.2%, HADH2 inh inconclusive, A350 autofl 1.2e-08M*, HSD17B inhib 31.6µM* and CRE Fsk mod -1.8%.
For CCCC[C@@H]1C[C@H]1C(NC(=O)c1ccc(C(F)(F)F)cc1)c1ccc(C(=O)OC)cc1 (some centres not stated) the results were AID923 1.8%, HADH2 inh 4.3%, HSD17B inhib -0.5% and CRE Fsk mod inconclusive.
For CCN1C(=O)c2ccc(-c3nc4ccccc4c(=O)o3)cc2C1=O the results were AID923 2.6%, HADH2 inh -1.2%, HSD17B inhib 20µM* and CRE Fsk mod -1.1%.
c1cnc(Oc2ccc(-c3nnco3)cc2)cn1 was read as 4MU fluor inactive, AID923 0.2%, HADH2 inh -3.7%, A350 autofl inactive, HSD17B inhib -6.3% and CRE Fsk mod inconclusive.
`COCCn1c(=O)c(C)nc2cnc(N3CCN(C)CC3)nc21` gave 4MU fluor 8.13e-08M*, AID923 12.5%, HADH2 inh 23.7%, A350 autofl 9.93e-08M*, HSD17B inhib 31.6µM* and CRE Fsk mod 9.4%.
For O=C(CN1C(=O)C2C3C=CC(C3)C2C1=O)Nc1ccc2nccnc2c1 (configuration not stated) the results were AID923 0.2%, HADH2 inh 20µM*, HSD17B inhib 31.6µM* and CRE Fsk mod 0.4%.
For COCCN1C(=O)c2oc3cc(C)c(C)cc3c(=O)c2C1c1cccc(O)c1 (configuration not stated) the results were 4MU fluor inactive, AID923 2.4%, HADH2 inh -0.9%, A350 autofl inactive, HSD17B inhib -11.3% and CRE Fsk mod inconclusive.
CCOC(=O)N1CCN(C(=O)CSc2nc3c(cnn3-c3ccc(Cl)cc3)c(=O)[nH]2)CC1 was read as AID923 -1.0%, HADH2 inh 6.2%, HSD17B inhib -4.6% and CRE Fsk mod 7.1%.
Screening CC(=O)OC1c2c(ccc3ccc(=O)oc23)OC(C)(C)C1OC(=O)CC(C)C (configuration not stated) returned AID923 -3.8%, HADH2 inh inconclusive, HSD17B inhib 25.1µM* and CRE Fsk mod inconclusive.
`O=C(Cc1cccs1)Nc1ccc(S(=O)(=O)Nc2ncccn2)cc1` gave 4MU fluor inactive, AID923 1.0%, HADH2 inh inconclusive, A350 autofl inactive, HSD17B inhib 25.1µM* and CRE Fsk mod -8.0%.
For COc1cccc2c1CCC1CC(=O)CC[C@@]21C (some centres not stated) the results were AID923 -3.6% and HSD17B inhib 0.8%.
`COc1ccc(OC)c(NC(=O)C2C3C=CC(C3)C2C(=O)NCc2ccccn2)c1` (configuration not stated) gave 4MU fluor 1.78e-08M*, AID923 2.8%, HADH2 inh 6.5%, A350 autofl 1.84e-08M*, HSD17B inhib -3.8% and CRE Fsk mod 6.4%.
Screening CCCCOc1cc(C[C@@H]2CNC(=O)N2)ccc1OC returned 4MU fluor inactive, AID923 1.3%, HADH2 inh 5.8%, A350 autofl inactive, HSD17B inhib 6.0% and CRE Fsk mod 0.398µM*.
`Oc1c(CN2CCOCC2)cc(COCc2ccccc2)c2cccnc12` gave 4MU fluor inactive, AID923 0.3%, HADH2 inh 6.6%, A350 autofl inactive, HSD17B inhib 12.9% and CRE Fsk mod inconclusive.
`CCN(CC)CCCN1C(=O)c2oc3ccccc3c(=O)c2C1c1cccnc1` (configuration not stated) gave 4MU fluor 1.18e-08M*, AID923 2.8%, HADH2 inh inconclusive, A350 autofl 1.32e-08M*, HSD17B inhib inconclusive and CRE Fsk mod -0.3%.
Screening CCOC(=O)Nc1nc(C)c(C(=O)N(C)C)s1 returned 4MU fluor inactive, AID923 1.3%, HADH2 inh 0.0%, A350 autofl inactive, HSD17B inhib 1.9% and CRE Fsk mod -6.7%.
COc1ccc(C(=O)Cn2nnc(-c3ccccc3NC(=O)c3ccco3)n2)cc1 was read as 4MU fluor inconclusive, AID923 1.4%, HADH2 inh inconclusive, A350 autofl inconclusive, HSD17B inhib 31.6µM* and CRE Fsk mod 18.6%.
For CCCc1cc(C(=O)Nc2sc(C)c(C)c2C(=O)OCC)no1 the results were AID923 -0.6%, HADH2 inh inconclusive, HSD17B inhib 31.6µM* and CRE Fsk mod 2µM*.
CCCCNC1C(CC)C(CCC)C(C#N)(C#N)C1(C#N)C#N (configuration not stated) was read as 4MU fluor 3.2e-08M*, AID923 0.4%, HADH2 inh -1.8%, A350 autofl 3.86e-08M*, HSD17B inhib 0.2% and CRE Fsk mod inconclusive.
`CCOc1ccc(N(Cc2cc3cc(OC)ccc3[nH]c2=O)C(=O)C2CCCO2)cc1` (configuration not stated) gave 4MU fluor 3.05e-07M*, AID923 1.4%, HADH2 inh -3.6%, A350 autofl 3.93e-07M*, HSD17B inhib 31.6µM* and CRE Fsk mod 15.0%.
Screening Cc1ccc(NCc2nnc(SCC(=O)NCCc3ccccc3)n2C)cc1 returned 4MU fluor inactive, AID923 -0.3%, HADH2 inh 1.6%, A350 autofl inactive, HSD17B inhib 2.2% and CRE Fsk mod 0.6%.

Compound activity from PubChem.
